From PubChem BioAssay (Tox21)
Inconclusive results are not listed. The source made the active and inactive calls. Unless noted, the call rests on the fitted dose curve.

Columns and labels:
[1] = Nuclear factor erythroid 2-related factor 2/antioxidant responsive element (Nrf2/ARE) small molecule agonists: qHTS cell viability counter screen in human keratinocytes (AID 1919968; active means well fitted curve in the direction sought with a large enough effect in the repeat runs; an effect the other way counts as inactive or inconclusive; further: nearly all actives have a fitted effect of over 55% in size)
Summary of the method: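 KeratinoSens cells (HaCaT keratinocytes stably carrying an ARE-luciferase reporter) were seeded at 1,500 cells/well and rested 5 h at 37 C/5% CO2. They were then exposed to compounds in DMSO for 23 h. Viability was read by CellTiter-Fluor fluorescence after 1 h.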

[2] = Nuclear factor erythroid 2-related factor 2/antioxidant responsive element (Nrf2/ARE) small molecule agonists: luciferase reporter gene qHTS assay in human keratinocytes (AID 1919969); further: nearly all actives have a fitted effect of over 35% in size; further: potency means the concentration at half of the fitted maximal effect
[3] = molecular target: Gonadotropin-releasing hormone receptor (Homo sapiens) (UniProt P30968); experiment: Human gonadotropin-releasing hormone receptor (GnRHR) small molecule agonists, calcium flux assay in GnRHR-HEK293 cells (AID 1920063); further: nearly all actives have a fitted effect of over 35% in size
Summary of the method: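 HEK293 cells stably expressing human GnRHR were plated 18 h at 37 °C, loaded with calcium dye 1 h at 37 °C, then given compound in agonist mode; fluorescence (Ex/Em 480/540) read kinetically for 3 min at 1 s intervals.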

[4] = molecular target: KiSS-1 receptor (Homo sapiens) (UniProt Q969F8); experiment: Human kisspeptin (KISS1R) small molecule agonists, calcium flux assay in KISS1R-HEK293 cells (AID 1920064; active means well fitted curve in the direction sought with a large enough effect in the repeat runs; an effect the other way counts as inactive or inconclusive)
Summary of the method: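 HEK293 cells stably expressing human KISS1R were plated 18 h at 37 °C, loaded with calcium dye for 1 h at 37 °C, then given compound by pin tool. Fluorescence (Ex/Em 480/540) was read kinetically for 3 min.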

[5] = G protein-coupled receptor (GPCR) small molecule agonists, calcium flux assay: HEK293 wild type cell line counter screen (AID 1920065)
Summary of the method: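 Cells were plated and cultured 18 h at 37 C/5% CO2, then loaded with calcium dye for 1 h at 37 C. Compounds in DMSO were pin-transferred in agonist mode, and fluorescence (Ex/Em 480/540) was read kinetically for 3 min at 1 s intervals.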

[6] = p53 small molecule agonists, cell-based qHTS assay with human liver microsomes (AID 1963577)
Summary of the method: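 p53RE-bla reporter cells were pre-incubated 5 h at 37 C, then treated with compounds plus human liver microsomes (0.5 mg/mL final) and NADPH (0.5 mg/mL final) for 16 h at 37 C. Beta-lactamase activity was read by LiveBLAzer fluorescence after 2 h at room temperature.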

[7] = p53 small molecule agonists, cell-based qHTS assay with rat liver microsomes (AID 1963578)
Summary of the method: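 p53RE-bla cells were exposed to compounds together with rat liver microsomes (0.5 mg/mL final) and NADPH (0.5 mg/mL final) for 16 h at 37 C, then read by LiveBLAzer beta-lactamase fluorescence after 2 h at room temperature.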

[8] = p53 small molecule agonists, cell-based qHTS assay with rat liver microsomes: qHTS cell viability counter screen (AID 1963580); further: nearly all actives have a fitted effect of over 45% in size
Summary of the method: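 p53RE-bla HCT-116 cells were exposed 16 h at 37 C to compounds with rat liver microsomes (0.5 mg/mL) and NADPH (0.5 mg/mL). Viability was measured in the same wells as ATP content by CellTiter-Glo luminescence.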

[9] = p53 small molecule agonists, cell-based qHTS assay: qHTS cell viability counter screen (AID 1963581); further: nearly all actives have a fitted effect of over 45% in size
Summary of the method: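 p53RE-bla HCT-116 cells were exposed to compounds for 16 h at 37 C; after the beta-lactamase FRET read in the same wells, CellTiter-Glo was added and luminescence (intracellular ATP) read after 30 min at room temperature.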

[10] = p53 small molecule agonists, cell-based qHTS assay (AID 1963582; active means well fitted activation curve with a large enough effect in the signal ratio in the repeat runs, not every such curve was filed as active; the % refers to the signal ratio)
Summary of the method: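 p53RE-bla beta-lactamase reporter cells rested 5 h at 37 C/5% CO2, then received compounds in DMSO by pin transfer and were incubated 16 h at 37 C. LiveBLAzer B/G FRET substrate was loaded for 2 h at room temperature before fluorescence reading.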

[11] = cAMP Responsive Elements (CRE) small molecule antagonists, cell-based qHTS assay (AID 1963591; active means well fitted inhibition curve with a large enough effect in the signal ratio in the repeat runs, not every such curve was filed as active; the % refers to the signal ratio)
Summary of the method: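 CRE-bla HEK293T cells were plated 18 h at 37 °C/5% CO2, pinned with compound in DMSO, then stimulated with NKH477 at 0.25 uM final for 3 h. LiveBLAzer B/G FRET substrate was added and plates incubated 2 h at room temperature.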

[12] = molecular target: Beta-2 adrenergic receptor (Homo sapiens) (UniProt P07550); experiment: Adrenergic beta2 receptor (ADRB2) small molecule antagonists, cell-based qHTS assay (AID 1963592); further: series mostly up to about 92 µM; nearly all actives have a fitted effect of over 50% in size
Summary of the method: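 Cells (CHO, stable ADRB2 overexpression) incubated 18-20hr at 37C; compounds added from DMSO; agonist mix (1nM isoproterenol, 100uM IBMX, 25uM Ro-20-1724) added; 0.5hr RT; d2-cAMP and anti-cAMP-cryptate added; 1hr RT; 665/615 nm read.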

[13] = molecular target: D(2) dopamine receptor (Homo sapiens) (UniProt P14416); experiment: Dopamine D2 receptor (DRD2) small molecule antagonists, cell-based qHTS assay (AID 1963595; active means well fitted inhibition curve with a large enough effect in the signal ratio in the repeat runs, with a control signal flat; the % refers to the signal ratio; further: potency means the concentration at half of the fitted maximal effect)
Summary of the method: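 DRD2-HEK293; 0.1 mM Ro20-1724; cpd 10 min RT; NKH477 200 nM + quinpirole 12 nM, 30 min RT; HTRF cAMP (cAMP-d2/anti-cAMP cryptate), 665/620 nm ratio after 1 h.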

[14] = cAMP Responsive Elements (CRE) small molecule agonists, cell-based qHTS assay (AID 1963590)
Summary of the method: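 CRE-bla HEK 293T cells in DMEM with 10% dialyzed FBS, NEAA, pyruvate and 25 mM HEPES were plated 18 h at 37 C/5% CO2, then exposed to compounds in DMSO for 3 h before LiveBLAzer B/G FRET substrate addition.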

[15] = molecular target: D(2) dopamine receptor (Homo sapiens) (UniProt P14416); experiment: Dopamine D2 receptor (DRD2) small molecule agonists, cell-based qHTS assay (AID 1963594); further: nearly all actives have a fitted effect of over 35% in size
Summary of the method: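 HEK293 cells stably expressing human DRD2, pre-treated with PDE inhibitor Ro20-1724 (0.1 mM final) and compound 10 min at room temperature, then stimulated with NKH477 (200nM […]) for 30 min. cAMP read by HTRF (665/620 nm).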

[16] = molecular target: 5-hydroxytryptamine receptor 2A (Homo sapiens) (UniProt P28223); experiment: 5-hydroxytryptamine receptor 2A (HTR2A) small molecule antagonists, cell-based qHTS assay (AID 1963586); further: nearly all actives have a fitted effect of over 45% in size
Summary of the method: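 Antagonist-mode intracellular calcium assay: DOI (4 nM) added after 5 min compound pre-incubation at room temperature to dye-loaded HTR2A-CHO cells. Fluorescence followed for 3 min, sampled every second.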

[17] = molecular target: 5-hydroxytryptamine receptor 2A (Homo sapiens) (UniProt P28223); experiment: 5-hydroxytryptamine receptor 2A (HTR2A) small molecule agonists, cell-based qHTS assay (AID 1963587); further: nearly all actives have a fitted effect of over 30% in size
Summary of the method: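 CHO cells stably expressing human HTR2A, plated 18 h, loaded with calcium dye 1 h at 37 C. Agonist mode: compounds added and intracellular calcium fluorescence recorded kinetically for 2 min at 1 sec intervals.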

[18] = molecular target: Muscarinic acetylcholine receptor M1 (Homo sapiens) (UniProt P11229); experiment: Cholinergic receptor muscarinic 1 (CHRM1) small molecule antagonists, cell-based qHTS assay (AID 1963588); further: nearly all actives have a fitted effect of over 40% in size
Summary of the method: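 CHRM1-CHO calcium-flux assay, antagonist mode. Cells were seeded 18 h, dye-loaded 1 h at 37 C and given compound for 5 min at RT, then acetylcholine was added at 50nM. FDSS fluorescence was read 3 min; 15 concentrations, three runs.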

[19] = molecular target: Muscarinic acetylcholine receptor M1 (Homo sapiens) (UniProt P11229); experiment: Cholinergic receptor muscarinic 1 (CHRM1) small molecule agonists, cell-based qHTS assay (AID 1963589); further: nearly all actives have a fitted effect of over 35% in size
Summary of the method: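 CHO cells stably expressing human CHRM1, seeded 18 h at 37 C/5% CO2, dye-loaded 1 h at 37 C, then given compound in agonist mode; intracellular calcium fluorescence read kinetically at 1 s intervals. Fifteen concentrations, three independent runs.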
On the % scale 0 is the no-effect control and ±100 the full control effect.

5-hydroxytryptamine receptor 2A (Homo sapiens), sequence (P28223 whole entry, looked up): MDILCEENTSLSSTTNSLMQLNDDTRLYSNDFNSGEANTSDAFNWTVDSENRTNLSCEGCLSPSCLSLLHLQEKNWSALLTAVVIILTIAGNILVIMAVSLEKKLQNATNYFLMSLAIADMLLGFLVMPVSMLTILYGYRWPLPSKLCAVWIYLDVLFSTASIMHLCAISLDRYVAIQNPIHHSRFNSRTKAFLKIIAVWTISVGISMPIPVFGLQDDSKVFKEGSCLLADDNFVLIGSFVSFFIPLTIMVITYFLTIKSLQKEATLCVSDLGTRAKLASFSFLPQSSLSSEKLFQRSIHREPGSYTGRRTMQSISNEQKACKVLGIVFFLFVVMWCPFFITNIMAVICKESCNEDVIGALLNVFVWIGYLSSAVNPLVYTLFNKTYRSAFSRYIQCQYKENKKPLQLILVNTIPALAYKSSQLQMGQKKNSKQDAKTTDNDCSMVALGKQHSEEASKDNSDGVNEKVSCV
Muscarinic acetylcholine receptor M1 (Homo sapiens), sequence (P11229 whole entry, looked up): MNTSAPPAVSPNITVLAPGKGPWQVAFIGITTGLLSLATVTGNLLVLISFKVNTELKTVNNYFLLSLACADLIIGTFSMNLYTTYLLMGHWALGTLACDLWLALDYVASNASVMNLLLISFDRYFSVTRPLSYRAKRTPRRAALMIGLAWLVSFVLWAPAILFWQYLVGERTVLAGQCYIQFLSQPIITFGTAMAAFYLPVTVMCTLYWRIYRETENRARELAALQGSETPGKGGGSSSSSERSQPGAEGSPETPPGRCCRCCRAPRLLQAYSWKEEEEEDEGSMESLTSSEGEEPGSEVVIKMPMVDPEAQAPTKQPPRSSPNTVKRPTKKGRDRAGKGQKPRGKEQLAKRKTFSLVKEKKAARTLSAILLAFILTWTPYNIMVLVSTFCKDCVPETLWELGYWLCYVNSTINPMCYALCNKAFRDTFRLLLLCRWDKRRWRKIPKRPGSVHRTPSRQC
KiSS-1 receptor (Homo sapiens), sequence (Q969F8 whole entry, looked up): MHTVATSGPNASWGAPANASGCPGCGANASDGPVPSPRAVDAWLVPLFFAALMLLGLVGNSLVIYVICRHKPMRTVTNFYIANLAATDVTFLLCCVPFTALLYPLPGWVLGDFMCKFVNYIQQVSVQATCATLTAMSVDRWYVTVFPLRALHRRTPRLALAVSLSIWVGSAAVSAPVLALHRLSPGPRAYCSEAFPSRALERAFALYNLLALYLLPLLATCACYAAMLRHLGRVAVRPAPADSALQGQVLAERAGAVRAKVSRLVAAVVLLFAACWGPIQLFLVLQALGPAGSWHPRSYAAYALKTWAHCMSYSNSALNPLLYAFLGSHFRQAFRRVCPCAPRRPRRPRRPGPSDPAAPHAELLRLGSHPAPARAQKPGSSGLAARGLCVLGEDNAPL
Gonadotropin-releasing hormone receptor (Homo sapiens), sequence (P30968 whole entry, looked up): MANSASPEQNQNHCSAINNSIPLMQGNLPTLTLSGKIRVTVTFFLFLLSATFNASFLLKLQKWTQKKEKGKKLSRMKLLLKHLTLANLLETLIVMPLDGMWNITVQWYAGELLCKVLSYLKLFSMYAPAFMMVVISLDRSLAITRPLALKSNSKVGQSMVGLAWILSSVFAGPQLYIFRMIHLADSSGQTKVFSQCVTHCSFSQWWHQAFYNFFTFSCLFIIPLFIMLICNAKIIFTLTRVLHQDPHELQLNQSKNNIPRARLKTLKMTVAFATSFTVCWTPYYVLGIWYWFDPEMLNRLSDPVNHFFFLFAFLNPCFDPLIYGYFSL
D(2) dopamine receptor (Homo sapiens), sequence (P14416 whole entry, looked up): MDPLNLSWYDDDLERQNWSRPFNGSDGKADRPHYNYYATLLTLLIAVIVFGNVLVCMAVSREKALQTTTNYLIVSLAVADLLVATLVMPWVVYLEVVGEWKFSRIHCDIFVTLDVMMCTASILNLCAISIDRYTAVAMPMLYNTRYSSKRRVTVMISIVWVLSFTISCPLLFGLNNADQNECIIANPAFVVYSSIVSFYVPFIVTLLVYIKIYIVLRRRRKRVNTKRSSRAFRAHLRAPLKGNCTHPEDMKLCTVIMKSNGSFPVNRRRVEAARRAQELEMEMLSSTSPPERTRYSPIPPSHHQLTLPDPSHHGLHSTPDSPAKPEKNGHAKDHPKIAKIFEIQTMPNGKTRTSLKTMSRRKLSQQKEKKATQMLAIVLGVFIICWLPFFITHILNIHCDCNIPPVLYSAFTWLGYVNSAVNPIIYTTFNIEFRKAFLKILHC
Beta-2 adrenergic receptor (Homo sapiens), sequence (P07550 whole entry, looked up): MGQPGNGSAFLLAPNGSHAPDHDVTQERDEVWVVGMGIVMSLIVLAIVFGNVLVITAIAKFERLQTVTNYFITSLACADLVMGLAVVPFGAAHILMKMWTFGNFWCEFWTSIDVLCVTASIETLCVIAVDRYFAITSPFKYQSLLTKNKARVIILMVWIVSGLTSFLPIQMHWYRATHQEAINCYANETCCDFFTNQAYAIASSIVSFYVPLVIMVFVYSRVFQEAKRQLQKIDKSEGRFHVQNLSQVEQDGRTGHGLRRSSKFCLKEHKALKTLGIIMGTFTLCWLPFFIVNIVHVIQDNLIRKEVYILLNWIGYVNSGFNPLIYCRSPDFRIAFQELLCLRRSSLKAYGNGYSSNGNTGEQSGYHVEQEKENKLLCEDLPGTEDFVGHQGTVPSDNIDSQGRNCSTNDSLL

CCn1cc(C(=O)O)c(=O)c2cc(F)c(N3CCN(C)CC3)cc21
inactive: activity change, negative = cytotoxicity [1] 14.8% [at 19 µM] | activity, positive = activation [2] -5.55% [at 19 µM] | activity change [3] -1.03% [at 11.8 µM, hits give high values] | activation [4] -0.924% [at 15.8 µM] | activation [5] -0.469% [at 11.8 µM] | activation [6] 0.192% [at 13.5 µM] | activation [7] -1.11% [at 13.6 µM] | activity change, negative = cytotoxicity [8] -0.739% [at 13.5 µM] | activity change, negative = cytotoxicity [9] -4.59% [at 13.5 µM] | activation [10] -0.0544% [at 13.5 µM] | activity change, negative = inhibition [11] -14.3% [at 18.9 µM] | activity change, negative = inhibition [12] 0.624% [at 19 µM] | activity change, negative = inhibition [13] 4.28% [at 18.9 µM]

COC(=O)[C@@H]1[C@H]2C[C@H]3c4[nH]c5ccccc5c4CCN3C[C@@H]2CC[C@@H]1O
active: Potency [13] 23.7 µM
inactive: Potency [1] | Potency [2] | Potency [3] | outcome [4] | outcome [5] | Potency [6] | Potency [7] | Potency [8] | Potency [9] | Potency [10] | Potency [14] | Potency [11] | Potency [15]

COc1ccc(S(=O)(=O)N2c3ccc(Cl)cc3[C@@](O)(c3ccccc3Cl)[C@H]2C(=O)N2CCC[C@@H]2C(N)=O)cc1OC
inactive: Potency [1] | Potency [2] | Potency [3] | outcome [4] | outcome [5] | Potency [6] | Potency [7] | Potency [8] | Potency [9] | Potency [16] | Potency [17] | Potency [18] | Potency [19] | Potency [14] | Potency [11] | Potency [12] | Potency [15] | Potency [13]

CC(C(=O)O)c1ccc(CC2CCCC2=O)cc1 (stereo not given)
inactive: Potency [1] | Potency [2] | Potency [3] | outcome [4] | outcome [5] | Potency [6] | Potency [7] | Potency [8] | Potency [9] | Potency [10] | Potency [14] | Potency [11] | Potency [12] | Potency [15] | Potency [13]

CC(C)=CCC/C(C)=C/CC/C(C)=C/CO
active: Potency [2] 68.6 µM
inactive: Potency [1] | Potency [3] | outcome [4] | outcome [5] | Potency [6] | Potency [7] | Potency [8] | Potency [9] | Potency [16] | Potency [17] | Potency [18] | Potency [19] | Potency [14] | Potency [12] | Potency [15]

CC(=O)Oc1ccc(C2(c3ccc(OC(C)=O)cc3)C(=O)Nc3ccccc32)cc1
active: Potency [2] 0.266 µM
inactive: Potency [1] | Potency [3] | outcome [4] | outcome [5] | Potency [6] | Potency [7] | Potency [8] | Potency [9] | Potency [16] | Potency [18] | Potency [19] | Potency [14] | Potency [12] | Potency [15] | Potency [13]

C[C@]1(Cn2ccnn2)[C@H](C(=O)O)N2C(=O)C[C@H]2S1(=O)=O
inactive: Potency [1] | Potency [2] | Potency [3] | outcome [4] | outcome [5] | Potency [6] | Potency [7] | Potency [8] | Potency [9] | Potency [10] | Potency [14] | Potency [12] | Potency [15]
